Measured values from the supplement of paper PMC12350171.
Where a name gives a salt, the structure may show the parent alone. Unmarked numbers belong to inactive results.

How the values were obtained:
Conditions in all cases: 20 µM
[1] = test system: Salmonella enterica typhimurium; experiment: growth AUC normalised to DMSO control (fraction of control); higher = less growth inhibition, active = hit call of the paper
Summary of the method: (§1)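 Hemin and NAD were added to the medium for Haemophilus parainfluenzae. All pathogens, after two anaerobic passages, were inoculated at a starting OD578 of 0.01 into pre-reduced mGAM plates with 20 μM compound and 1% DMSO under breathable seals, and OD578 was read hourly for 24 h in three biological replicates. AUC of each growth curve was obtained with the trapezoidal rule up to the exponential-to-stationary transition and normalised to DMSO controls from the same plate.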

Shigella flexneri = experiment: as above
Summary of the method: as §1

Vibrio cholerae = experiment: as above
Summary of the method: as §1

[2] = test system: Yersinia pseudotuberculosis; experiment: as above
Summary of the method: as §1

P. vulgatus RND KO = experiment: growth AUC normalised to DMSO control (median) (fraction of control); higher = less growth inhibition, active = hit call of the paper
Summary of the method: (§2)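 Strains were passaged twice overnight without oxygen, then grown in mGAM in 96-well plates with each approved-drug library compound at 20 μM and 1% DMSO, starting at OD578 0.01. OD578 was read hourly for 24 h inside an anaerobic incubator. Curves were truncated at entry into stationary phase, and the trapezoidal-rule area under the curve was normalised to same-plate vehicle wells. The value is the median across three biological replicates.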

P. vulgatus WT = experiment: as above
Summary of the method: as §2

[3] = test system: S. enterica typhimurium WT; experiment: as above
Summary of the method: as §2

[4] = test system: S. enterica typhimurium tolC KO; experiment: as above
Summary of the method: as §2
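Wherever growth AUC normalised to DMSO control (median) is given: active when median AUC fell below 0.1.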

SMILES	growth AUC normalised to DMSO control [1]	growth AUC normalised to DMSO control (Shigella flexneri)	growth AUC normalised to DMSO control (Vibrio cholerae)	growth AUC normalised to DMSO control [2]	growth AUC normalised to DMSO control (P. vulgatus RND KO)	growth AUC normalised to DMSO control (P. vulgatus WT)	growth AUC normalised to DMSO control [3]	growth AUC normalised to DMSO control [4]
C[C@H](O)C(=O)Nc1c(I)c(C(=O)NC(CO)CO)c(I)c(C(=O)NC(CO)CO)c1I [Iopamidol]	1.03	1.08	1.07	1.03	1.08	1.08	1.01	1.01
CCN(CC)CC#CCOC(=O)C(O)(c1ccccc1)C1CCCCC1 (stereo not given) [Oxybutynin chloride]	0.977	0.944	0.935	0.981	0.976	0.986	0.999	0.946
O=C(O)c1cn(C2CC2)c2cc(N3CCNCC3)c(F)cc2c1=O [Ciprofloxacin hydrochloride monohydrate]	0.00833 (active)	0.0218 (active)	0.0273 (active)	0.0762 (active)	0.0296 (active)	0.679	0.00642 (active)	0.00798 (active)
CN(C)CCN1C(=O)c2ccccc2N(C)c2ccccc21 [Dibenzepine hydrochloride]	0.986	0.972	0.984	0.977	0.994	0.979	0.988	0.992
COC(=O)C1=C(C#N)NC(C)=C(C(=O)OC(C)C)C1c1cccc([N+](=O)[O-])c1 (stereo not given) [Nilvadipine]	1.01	1.03	1.02	1.02	1.15	1.12	1	0.922
CCCCC(CC)CN1CN(CC(CC)CCCC)CC(C)(N)C1 (stereo not given) [Hexetidine]	1.04	1.05	1.02	1.04	1.02	1.03	1.02	0.88
CCCSc1ccc2[nH]c(NC(=O)OC)nc2c1 [Albendazole]	1	1.03	0.99	0.993	1.03	1.07	0.999	1
CCOC(=O)C1=C(C)NC(C)=C(C(=O)OC)C1c1cccc([N+](=O)[O-])c1 (stereo not given) [Nitrendipine]	1.04	1	1.06	1.01	1.09	1.04	0.996	0.982
OCCN1CCN(CCCN2c3ccccc3Sc3ccc(C(F)(F)F)cc32)CC1 [Fluphenazine dihydrochloride]	1.01	0.97	1.01	1.01	1	1	0.993	0.918
N[C@H]1CONC1=O [(S,-) Cycloserine]	1.01	1.03	1.04	1.04	0.897	0.954	0.997	0.996
OC(CCN1CCCCC1)(c1ccccc1)C1CCCCC1 (stereo not given) [Trihexyphenidyl-D,L hydrochloride]	1	0.996	0.961	1.02	1.02	1.04	1.01	0.986
CNC(C)CCC=C(C)C (stereo not given) [Isometheptene mucate]	0.988	0.995	1.01	1	1.01	1.02	1.01	1
CCN(CC)CCCC(C)Nc1c2ccc(Cl)cc2nc2ccc(OC)cc12 (stereo not given) [Quinacrine dihydrochloride hydrate]	0.957	0.933	1.04	0.996	1.01	0.986	0.99	0.978
CCCCOc1ccc(C(=O)CCN2CCCCC2)cc1 [Dyclonine hydrochloride]	0.985	0.963	0.913	0.979	1	1.01	0.996	0.986
Cc1cccc(C)c1NC(=O)CN1CCN(CCCC(c2ccc(F)cc2)c2ccc(F)cc2)CC1 [Lidoflazine]	1.01	1.02	1.01	1.02	1.04	1.04	1.01	0.938
CC[C@H](C)C(=O)O[C@H]1C[C@@H](C)C=C2C=C[C@H](C)[C@H](CC[C@@H]3C[C@@H](O)CC(=O)O3)[C@H]21 [Lovastatin]	0.999	0.997	0.995	0.999	0.958	0.928	0.99	0.967
Cc1ccnc(NS(=O)(=O)c2ccc(N)cc2)n1 [Sulfamerazine]	0.973	1.03	0.977	1.01	0.988	1.01	0.986	0.998
Cn1c(=O)c2c(ncn2CC2OCCO2)n(C)c1=O [Doxofylline]	1	1.07	1.01	0.99	1.02	1.06	0.999	1
COC(=O)Nc1nc2cc(C(=O)c3ccccc3)ccc2[nH]1 [Mebendazole]	0.975	0.975	0.951	0.996	0.998	0.991	0.998	0.989
O=C1CN(/N=C/c2ccc(-c3ccc([N+](=O)[O-])cc3)o2)C(=O)N1 [Dantrolene sodium salt]	1.04	0.97	0.948	0.986	1.04	1.03	1.02	0.825
O=C(O)CCc1nc(-c2ccccc2)c(-c2ccccc2)o1 [Oxaprozin]	1.02	1.02	1.01	0.994	1	1.05	1	1
CCSc1ccc2c(c1)N(CCCN1CCN(C)CC1)c1ccccc1S2 [Thiethylperazine maleate]	1	1.02	0.983	0.99	1	1	0.996	0.91
CCCCNc1cc(C(=O)O)cc(S(N)(=O)=O)c1Oc1ccccc1 [Bumetanide]	0.969	0.991	0.982	0.995	1.01	1.01	0.996	0.991
O=C(NCC(O)CO)c1c(I)c(C(=O)NCC(O)CO)c(I)c(N(CCO)C(=O)CO)c1I (stereo not given) [Ioversol]	1.01	1.03	1.07	1.03	1.03	1.03	1	1.01
Nc1cc(-c2ccncc2)c[nH]c1=O [Amrinone]	1.01	1.06	1.07	1	1.05	1.06	1	1.02
CN1CCN(CCCN2c3ccccc3Sc3ccc(C(F)(F)F)cc32)CC1 [Trifluoperazine dihydrochloride]	1.03	1.04	1.01	1.04	0.974	0.941	1.02	0.929
O=C(CCCCCCC(=O)Nc1ccccc1)NO [Vorinostat]	0.994	1.03	0.996	1.03	1.01	1.06	0.997	1
O=C(CCCN1CC=C(n2c(=O)[nH]c3ccccc32)CC1)c1ccc(F)cc1 [Droperidol]	0.989	0.985	0.892	0.98	0.982	0.976	0.99	0.936
Clc1ccc2c(c1)CCc1cccnc1C2=C1CCNCC1 [Desloratadine]	1.02	0.975	1	0.998	0.959	0.961	0.988	0.996
O=C1NCC2(CCN(CCc3ccccc3)CC2)O1 [Fenspiride hydrochloride]	0.967	0.947	0.994	0.971	0.988	0.974	1	0.993
